Experimental data as given in PubChem BioAssay AID1347430 (National Center for Advancing Translational Sciences (NCATS), 2020).
Where “and” joins values, the source holds several entries; their conditions need not be identical. Identical values can stand only once. The whole screen tested about 91,000 compounds, of which about 130 (0.14%) were called active. Where a call stands in place of a potency, no number is given. About 3% were inconclusive and are not listed. Calls come from the whole dose curve; as a rule, active = well fitted inhibition curve with a large enough effect; inconclusive = small, poorly fitted or top-dose-only effect; inactive = flat fitted curve, though single readings scatter. Many of the other results were omitted from the sample, so actives are more common in it than they were. Some structures have more than one record in an assay (separate samples or runs), and their calls can disagree.
Note: nearly all actives have a fitted effect of over 65% in size.
Potency is the fitted concentration of half-maximal effect.

What follows are compounds tested on Uracil-DNA glycosylase (assay: Primary qHTS assay for inhibitors of Activation Induced Cytidine Deaminase (AID): UDG Counterscreen signal). Details: FRET deamination/UDG coupled assay, UDG read, 4 h; series mostly up to 115 µM.
From the text: Assay Provider (PI) Patricia Gearhart Ph.D.
National Institute on Aging
National Institute of Health (NIH), Bethesda, MD
Assay Provider (PI) Rahul Kohli Ph.D.
Perelman School of Medicine
University of Pennsylvania, Philadelphia, PA
Activation-Induced Deaminase (AID) is a cytosine deaminase which converts cytosine into uracil within stretches of ssDNA. The presence of uracil in DNA initiates a cascade of mutagenic DNA repair to introduce point mutations and DNA double strand breaks. Specific targeting of AID to the immunoglobulin heavy chain loci (Igh) promotes mutagenesis in the antibody variable region for somatic hypermutation (SHM) or switch regions leading to class switch recombination (CSR). However, AID also plays a role in accumulating unnecessary mutations across the genome. Mis-targeting of AID results in the initiation of tumor development and leads to greater drug resistance among cancer cells when continually expressed. To identify an AID inhibitor, a small molecule library will be screened in collaboration with NCATS core facility at NIH. To confirm biological function, inhibitors will be examined in an in vitro murine B-cell activation assay and subsequent secondary validation screens. Top molecules will be further screened to identify inhibitory efficacy against a wild type primary splenocytes assay. Using these approaches, we hope to identify a small molecule with great efficacy and low toxicity for use as a molecular probe to further characterize AID's intricacies, or even as a therapeutic.
A FRET based analysis of cytosine deamination, was developed to identify potential inhibitors of AID catalytic activity. This screen has two signal output, Read 1 evaluates the AID inhibition response. The second readout (Read 2) evaluates UDG response and is uses as a counterscreen to exclude false positive inhibitors. Inhibition in AID and inactivity in the UDG signal is the desired outcome for this assay.
SEQUENCE No. (e.g., 1, 2, 3, etc.); […] (e.g., Cells, Incubation, Reagent, etc.); VALUE; DESCRIPTION
1a; Reagent; 3 uL; [4/3x] 1 uM AID/2.67 U/mL UDG
1b; Reagent; 3 uL; 2 U/mL UDG
1c; Reagent; 3 uL; 1 uM AID
2a; Compound; 46 nL; Follow-up plates (0.64 uM - 10 mM)
2b; Control; 46 nL; ATA ([…] - 10 mM)
3; Time; 10 min; incubation at room temperature
5; Time; 4 hr; incubation at room temperature
6; Reagent; 4 uL; [2x] 250 mM NaOH
7; Time; 15 sec; centrifuge at 1000 rpm
8; Time; 30 min; incubation at room temperature
9a; Detection; fluorescence (Read 1: AID); EnVision (PerkinElmer) plate reader, 540 excitation and 590 emission filters
9b; Detection; fluorescence (Read 2: UDG); EnVision (PerkinElmer) plate reader, 560 excitation and 665 emission filters
NOTES (numbers refer to sequence above)
1a; Reagents were dispensed in a medium-binding black solid-bottom Greiner plates (789176F) using a BioRptr liquid dispenser. Dispense 3 uL of [4/3x] 1 uM AID (provided by Kohli lab) and [4/3x] 2 U/mL UDG (NEB M0280L) into columns 1, 2, 5 to 48.
1b; Dispense 3 uL of [4/3x] 2 U/mL UDG into column 3.
1c; Dispense 3 uL of [4/3x] 1 uM AID into column 4.
2a; Compound (7-points [uM] (0.64; 3.2; 16; 80; 400; 2,000; 10,000; 20,000) double pin-transferred (Dip Factor = 2) using the Kalypsys (Wako USA) pintool equipped with a 1536 pinhead for a final concentration range of 7.32 nM - 114 uM.
2b; 10 mM Aurintricarboxylic Acid (Sigma A1895) (ATA, 8-point, n = 2, 1:2.5 dilution in column 2) double pin-transferred (Dip Factor = 2) using the Kalypsys (Wako USA) pintool equipped with a 1536 pinhead for a [final] range of 186 nM - 114 uM.
3; Room temperature incubation.
4; Dispense 1 uL of substrate mixture from the Kohli lab [4x] […] DJC20 and [4x] 250 nM DJC23 into columns 1 to 48 .
5; Room temperature incubation.
6; Dispense 4 uL of substrate mixture [2x] 250 mM NaOH into columns 1 to 48.
7; Centrifugation step to remove bubbles.
8; Room temperature incubation
9a; Fluorescence signal (column label AID) was read using the EnVision plate reader. […]
For `O=S(=O)(Cc1nnnn1-c1ccccc1)c1ccccc1`, the Potency was “inactive”.
With `Cc1cn2c(=O)cc(COC(=O)COc3ccccc3)nc2s1` the Potency was “inactive”.
For `O=C(CSc1nc2ccccc2nc1Cc1ccccc1)N1CCCCC1`, the Potency was “inactive”.
In the case of `CCOc1cc(C#N)ccc1OC(C)C(=O)c1ccc(OC)cc1` (centres undefined), the Potency is reported as “inactive”.
With `CCCCCCCCOC(=O)/C(C#N)=C/c1ccc(-c2cccc(C(F)(F)F)c2)o1` the Potency was “inactive”.
`CCCCNc1nc2c(c(=O)[nH]c(=O)n2C)n1CC(O)COC(C)C` (centres undefined) was tested, and the Potency was “inactive”.
`Cc1ccc(CNC(=O)c2ccc(=O)[nH]c2)s1` was tested, and the Potency was “inactive”.
In the case of `NS(=O)(=O)c1ccc(CCNc2ncnc3c2cnn3-c2ccccc2Cl)cc1`, the Potency is reported as “inactive”.
In the case of `CC(=O)c1ccc2[nH]c(C(=O)O)cc2c1`, the Potency is reported as “inactive”.
In the case of `CN(C)c1ccc(NC(=O)CCC2CCCC2)cc1`, the Potency is reported as “inactive”.
With `OC(Cc1c[nH]c2ccccc12)(c1ccccc1)c1ccccc1` the Potency was “inactive”.
With `COc1cc(CNC(=O)C(C)Oc2ccccc2)ccn1` (centres undefined) the Potency was “inactive”.
With `Cc1ccc(C(=O)NC(C)C)c(Cl)c1` the Potency was “inactive”.
With `COC(=O)c1c(C)[nH]c(C(=O)CSc2nncs2)c1C` the Potency was “inactive”.
In the case of `Cc1ccc2cccc(NC(=O)c3ccccc3C)c2n1`, the Potency is reported as “inactive”.
With `CC(=O)Nc1ccc(NC(=O)Nc2ccccc2Cl)cc1` the Potency was “inactive”.
`Cc1ccc(C(=O)N2CCCc3cc(C(=O)NCCC(C)C)ccc32)cc1` was tested, and the Potency was “inactive”.
`Cc1ccc(C)c(S(=O)(=O)N2CCN(C(=O)CCc3ncc(-c4ccc(F)cc4F)o3)CC2)c1` was tested, and the Potency was “inactive”.
`Clc1cccc(-n2ncc3c(NCCc4ccccc4)ncnc32)c1` was tested, and the Potency was “inactive and 89.1 µM (active)”.
For `NCc1ccc(CN2CCCCCCC2)cc1`, the Potency was “inactive”.
`CN(/C=C/C(=O)C(F)(F)F)C1(c2ccccc2Cl)CCCCC1=O` (centres undefined) was tested, and the Potency was “inactive”.
With `N#C/C(=C/c1ccccc1OC(F)F)c1nc2cc(C(F)(F)F)ccc2s1` the Potency was “inactive”.
`O=C(CCC1CCCC1)NCCc1cccnc1` was tested, and the Potency was “inactive”.
For `Oc1ccc(Cl)cc1C=NCc1ccc(F)cc1Cl`, the Potency was “inactive”.
In the case of `O=C(O)c1ccc(CSc2cccc(Cl)c2)cc1`, the Potency is reported as “inactive”.
For `O=C(CCc1ncc(-c2ccc(F)cc2)o1)NCc1ccc(OC(F)F)cc1`, the Potency was “inactive”.
For `COc1ccc(NS(=O)(=O)c2ccc(N3C(=O)C(C)CS3(=O)=O)cc2)cc1Cl` (centres undefined), the Potency was “inactive”.
`Fc1cccc(CSc2nnc(-c3ccccc3F)n2C2CC2)c1` was tested, and the Potency was “inactive”.
With `N#Cc1cccc(C(=O)OCc2cccnc2)c1` the Potency was “inactive”.
In the case of `CCCN1C=NS(=O)(=O)c2cc(C(=O)NC(C)(C)C)ccc21`, the Potency is reported as “inactive”.
In the case of `CCC(CC)C(=O)Nc1cccc(F)c1`, the Potency is reported as “inactive”.
In the case of `CC1CCN(C(=O)CSc2nnc(-c3ccco3)n2N)CC1`, the Potency is reported as “inactive”.
With `O=C(Nc1ccc2nc(SCC(=O)N3CCCc4ccccc43)sc2c1)c1ccc(F)cc1` the Potency was “inactive”.
For `CCN(C(=O)COc1ncnc2c(Cl)cc(Cl)cc12)c1ccccc1`, the Potency was “inactive”.
In the case of `Cc1ccccc1OCc1ccc(-c2nc(C#N)c(N3CCCCC3)o2)o1`, the Potency is reported as “inactive”.
`COc1ccc(C(=O)COC(=O)C(C)Oc2ccc(F)cc2)cc1OC` (centres undefined) was tested, and the Potency was “inactive”.
In the case of `Cc1csc(CNC(=O)c2cnccn2)n1`, the Potency is reported as “inactive”.
For `COc1ccc(-c2nc3ccccc3o2)cc1NC(=O)c1ccc(Cl)cc1`, the Potency was “inactive”.
In the case of `Fc1ccc(/C=N/N=C/c2ccc(F)cc2F)c(F)c1`, the Potency is reported as “inactive”.
For `CC(C)Cc1nc(NCc2ccncc2)c(C#N)c2c1CCCC2`, the Potency was “inactive”.
For `COc1cc(SC)ccc1C(=O)Oc1cccc(F)c1`, the Potency was “inactive”.
For `COc1ccccc1NC(=O)CSc1nc2c(=O)[nH]cnc2n1-c1ccccc1`, the Potency was “inactive”.
With `CC(Oc1ccc(/C=C(/C#N)c2nc3ccccc3[nH]2)cc1)C(=O)O` (centres undefined) the Potency was “inactive”.
For `CCCc1cc(=O)oc2c(C)c(OCC(=O)NCc3ccccn3)ccc12`, the Potency was “inactive”.
`O=C(Nc1cc(C(F)(F)F)ccc1Cl)c1c(F)cccc1F` was tested, and the Potency was “inactive”.
In the case of `CN(Cc1ccc2c(c1)OCCO2)CC(O)COc1ccccc1C(C)(C)C` (centres undefined), the Potency is reported as “inactive”.
With `COc1cc(Br)cc2cc(-c3nc(-c4nonc4N)no3)c(=O)oc12` the Potency was “inactive”.
`COC(=O)Cn1cnc2c(sc3nc(C4CCCCC4)c4c(c32)CCC4)c1=O` was tested, and the Potency was “inactive”.
In the case of `Nc1ccc(C(=O)O)cn1`, the Potency is reported as “inactive”.
With `COc1ccc(C(=O)Oc2ccc(Cl)cc2C)c(OC)c1` the Potency was “inactive”.
For `CNC(=S)NNC(=O)c1cccc(C)c1`, the Potency was “inactive”.
For `COc1ccc(CN(Cc2cc(=O)oc3cc(C)c(C)cc23)C2CC2)cc1`, the Potency was “inactive”.
With `O=C(OCC(=O)c1cccs1)c1cccc(O)c1` the Potency was “inactive”.
`O=C(c1ccn(COc2ccccc2)n1)N1CCN(Cc2ccc(Cl)cc2)CC1` was tested, and the Potency was “inactive”.
For `Cc1c(-c2ccccc2)[o+]c2ccccc2c1C#Cc1ccccc1`, the Potency was “inactive”.
For `CNC(=O)c1ccc2c(c1)CCCN2C(=O)c1ccc(Cl)cc1`, the Potency was “inactive”.
With `Cc1ccc2c(COC(=O)C3CCCO3)cc(=O)oc2c1C` (centres undefined) the Potency was “inactive”.
With `O=C(NCc1cccc(OC(F)F)c1)c1ccccc1-n1cnnn1` the Potency was “inactive”.
For `CCN(CC)C(=O)CNC(=O)c1cc2ccccc2c(OC)n1`, the Potency was “inactive”.
